The record followed here is PubChem BioAssay (NCATS).

Inconclusive results are not listed. The source made the active and inactive calls. Calls follow the shape of the dose curve; as a rule, active = well fitted curve in either direction with a large enough effect (not every such curve was filed as active); inconclusive = small, poorly fitted or top-dose-only effect, or another doubt; inactive = flat fitted curve, though single readings scatter.
% is scaled to controls: 0 for no effect and ±100 for the full control effect.

A short description of this assay: Stat Signaling Pathway (AID 446).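 Also: ME-180 cervical cancer cells given 40 pM IL-6 alongside compound; SIE-controlled beta-lactamase reporter measured as 460/530 nm FRET emission ratio.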 Conditions: ME-180 SIE beta-lactamase reporter, IL-6 stimulated, 5 h; at 17.2 µM (top of the series) unless noted. Put shortly: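 ME-180 SIE-bla cells; overnight plating; cpd + IL-6 40 pM, 5 h, 37 C; LiveBLAzer 2.5 h RT; 460/530 nm emission ratio. Normalized to 300 pM IL-6 and 125 nM JAK inhibitor controls.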
Consider `Cn1c(NCCN2CCCCC2)cc(=O)n(C)c1=O`, for which the activity, negative = inhibition is 9.99% (inactive). Consider `CCCOc1ccc(N2C(=O)CC(N(Cc3ccc(S(N)(=O)=O)cc3)C(=O)CC)C2=O)cc1` (stereo not drawn), for which the activity, negative = inhibition was 11.7% (inactive).

For `CCOC(=O)c1c(CN2CCN(CCO)CC2)n(C)c2cc(Br)c(OC)cc12`, the activity, negative = inhibition was -13.7% (inactive). Turning to `CCC(=O)N[C@@H]1CC(C(C)(C)NC(=O)CC)CC=C1C` (stereo partly drawn), the activity, negative = inhibition was 0.886% (inactive). The figure for `CC1CCCCN1C(=O)C12CCC(C)(/C(=N/O)C1)C2(C)C` (stereo not drawn) is 7.2% (inactive); for `COC(=O)c1[nH]c(C)c(/C(O)=C2\C(=O)C(=O)N(CCN3CCOCC3)C2c2cccnc2)c1C` (stereo not drawn) it is 2.79% (inactive). Turning to `O=C(O)CC(C(=O)OCCOc1ccccc1)N1CCOCC1` (stereo not drawn), the activity, negative = inhibition is -1.47% (inactive).

As for `O=C(c1cccc(Cl)c1)N1CCN(C(=O)c2ccccc2F)CC1`, the activity, negative = inhibition is -11.1% (inactive).

Regarding `N#CC1=C(N)OC2=C(C(=O)CCC2)C1CCc1ccccc1` (stereo not drawn), the activity, negative = inhibition is 8.87% (inactive).

Consider `CN/C(=C/[N+](=O)[O-])NCCSCc1ccc(CN(C)C)o1`, for which the activity, negative = inhibition is -3.38% (inactive). In the case of `COc1ccc(C(CC(=O)O)NC(=O)OC(C)(C)C)cc1` (stereo not drawn), the activity, negative = inhibition is 3.55% (inactive).

Regarding `COC(=O)c1ccc(Cn2c(O)c(N=O)c3ccccc32)o1`, the activity, negative = inhibition was 3.14% (inactive).

In the case of `Cc1cc(C)n(CC(=O)c2ccccc2)c(=O)c1C#N`, the activity, negative = inhibition is -3.77% (inactive).

For `Nc1nnc(CSc2ccc(Cl)cc2)s1`, the activity, negative = inhibition is 2.04% (inactive). `CN(C)CCNC(=O)C12CC3(C)CC(C)(CC(C)(C3)C1)C2`: the activity, negative = inhibition is 8.6% (inactive). `CCCc1nnc(NC(=O)c2c(O)c3c([nH]c2=O)CCCC3)s1`: the activity, negative = inhibition is 12.4% (inactive). On to `Fc1cnc(N2CCOCC2)nc1NCc1ccccc1`, for which the activity, negative = inhibition is -8.43% (inactive). The figure for `CCN1CCc2c(C#N)c(NCc3ccccc3)nc(N(CC)CC)c2C1` is 12.6% (inactive); for `Cc1sc(-n2c(C)ccc2C)c(C#N)c1C` it is 0.959% (inactive). Then `COC(=O)c1ccc(C2/C(=C(\O)c3cccc(OC)c3)C(=O)C(=O)N2CCCN(C)C)cc1` (stereo not drawn), with 5.36% (inactive); and `Cc1[nH]c2ccc3c(ncn3CCC#N)c2c1C`, with -5.09% (inactive).

As to `COC(=O)c1sccc1NC(=O)c1c(C)cc(=O)oc1C`, the activity, negative = inhibition is -6.64% (inactive).

For the compound `CN(C)S(=O)(=O)Nc1ccc(NS(=O)(=O)N(C)C)c(S(=O)(=O)c2ccccc2)c1`, the activity, negative = inhibition is 21.4% (inactive).
